Data: PubChem BioAssay (NCATS)
Results filed as inconclusive are left out. Values without a mark were called inactive. Calls of active or inactive are those of the source. The call rests on the fitted dose curve; in most records, active means well fitted curve in the direction sought with a large enough effect; inconclusive means small, poorly fitted or top-dose-only effect, or another doubt; inactive means no such curve, though single readings can be large or run the other way.

Molecular target: Protein phosphatase 1D (Homo sapiens) (UniProt O15297)
Assay: Rhodamine-PBP qHTS Assay for Modulators of WT P53-Induced Phosphatase 1 (WIP1) (AID 1347425)
Conditions: recombinant WIP1, Rhodamine-PBP phosphate fluorescence, real-time; series mostly up to 57.5 µM; activity change, negative = inhibition: at the top concentration
Source text: Assay Provider (PI): Nathan Coussens Ph.D.
National Center for Advancing Translational Sciences (NCATS), Rockville, MD
National Institute of Health (NIH), Bethesda, Maryland
WT P53-Induced Phosphatase 1 (WIP1) is a member of the magnesium-dependent serine/threonine protein phosphatase (PPM) family and is induced by P53 in response to DNA damage. In several human cancers, the WIP1 protein is overexpressed, which is generally associated with a worse prognosis. Although WIP1 is an attractive therapeutic target, no potent, selective, and bioactive small-molecule modulator with favorable pharmacokinetics has been reported. Phosphatase enzymes are among the most challenging targets for small molecules because of the difficulty of achieving both modulator selectivity and bioavailability. Another major obstacle has been the availability of robust and physiologically relevant phosphatase assays that are suitable for high-throughput screening.
Here, we describe two orthogonal biochemical WIP1 activity assays that utilize phosphopeptides from native WIP1 substrates. We optimized a RapidFire MS assay to quantify the enzymatically dephosphorylated peptide reaction product in a 384-well format. Additionally, a redshifted Rhodamine-PBP fluorescence assay was optimized in a 1,536-well format to enable real-time WIP1 activity measurements through the detection of the orthogonal reaction product, Pi. We validated these two optimized assays by quantitative high-throughput screening against the National Center for Advancing Translational Sciences (NCATS) Pharmaceutical Collection and used secondary assays to confirm and evaluate inhibitors identified in the primary screen.
SEQUENCE No. (e.g., 1, 2, 3, etc.); […] (e.g., Cells, Incubation, Reagent, etc.); VALUE; DESCRIPTION
1; Reagent; 3 uL; WIP1 (6.7 nM), Rh-PBP (13.3 uM), columns 1-48
3; Library Compounds; 23 nL; NCATS Pharmaceutical Collection, column 5-48
4; Control Compounds; DMSO in column 2, GSK2830371 (57.5 uM, final) in 3-fold serial dilutions in column 3, GSK2830371 (1.15 uM, final) in column 4
5; Time; 1 hr; incubation
6; Detection; fluorescence (f0); ViewLux, excitation filter = 525 nm, emission filter = 598 nm
7; Reagent; 1 uL; VEPP-pS-QETFS (40 uM), columns 2-48
8; Detection; fluorescence (f1); ViewLux, excitation filter = 525 nm, emission filter = 598 nm
NOTES (numbers refer to sequence above)
1 & 2; Black medium binding Greiner 1536-well plates (# 789176-F); assay buffer: 50 mM Tris-HCl pH 7.5, 30 mM MgCl2, 1mM TCEP, 0.1 mM EGTA, 75 ug/mL BSA; dispensed with a BioRaptr liquid handler (Beckman Coulter).
3 & 4; Kalypsys pintool (equipped with 1536 pinhead, Wako USA) transfer. Tip wash sequence: DMSO, methanol, 3 sec vacuum dry.
5; Room temperature incubation.
7; VEPPL-pS-QETFS in assay buffer dispensed with a BioRaptr; final reaction conditions: 5 nM WIP1, 10 uM VEPPL-pS-QETFS, 10 uM Rh-PBP, 50 mM Tris-HCl pH 7.5, 30 mM MgCl2, 1 mM TCEP, 0.1 mM EGTA, 75 ug/mL BSA.
8; Measurement taken at 1 min intervals for 11 min. Delta readout = f1 - f0.

Protein phosphatase 1D (Homo sapiens), sequence (O15297 whole entry, looked up): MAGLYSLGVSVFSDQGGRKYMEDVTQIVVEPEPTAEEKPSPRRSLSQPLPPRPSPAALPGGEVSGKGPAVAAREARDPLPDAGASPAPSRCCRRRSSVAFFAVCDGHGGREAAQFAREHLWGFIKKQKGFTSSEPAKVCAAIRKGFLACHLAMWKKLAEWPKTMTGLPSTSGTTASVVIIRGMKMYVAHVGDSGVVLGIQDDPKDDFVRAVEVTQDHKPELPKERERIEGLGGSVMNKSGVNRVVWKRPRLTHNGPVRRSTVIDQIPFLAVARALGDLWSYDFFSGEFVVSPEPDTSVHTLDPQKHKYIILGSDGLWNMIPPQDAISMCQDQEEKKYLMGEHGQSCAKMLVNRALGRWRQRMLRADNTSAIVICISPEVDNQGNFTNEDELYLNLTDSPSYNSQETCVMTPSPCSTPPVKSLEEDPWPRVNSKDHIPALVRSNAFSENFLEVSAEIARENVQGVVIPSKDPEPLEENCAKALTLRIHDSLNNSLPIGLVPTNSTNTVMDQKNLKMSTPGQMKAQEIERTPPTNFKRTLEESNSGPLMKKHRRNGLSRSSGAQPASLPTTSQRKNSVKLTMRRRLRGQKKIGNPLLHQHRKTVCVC

SMILES	activity change, negative = inhibition	outcome
O=C(O)Cc1ccc(-c2ccccc2)cc1	-2.98%	–
CC1(C)S[C@@H]2[C@H](NC(=O)[C@H](N)c3ccccc3)C(=O)N2[C@H]1C(=O)O	-14.1%	–
CC(N)C(=O)OC(C)(C)Cc1ccc(Cl)cc1 (stereo not given)	9.51%	–
CN(C)CCn1nnnc1SCC1=C(C(=O)O)N2C(=O)[C@@H](NC(=O)Cc3csc(N)n3)[C@H]2SC1	-10.9%	–
CN(C)[C@@H]1C(=O)C(C(=O)NCN2CCCC2)=C(O)[C@@]2(O)C(=O)C3=C(O)c4c(O)cccc4[C@@](C)(O)C3C[C@@H]12 (stereo not given in full)	-8.29%	–
Cc1ccc2c(n1)Oc1ccc(C(C)C(=O)OCC(=O)N(C)C)cc1C2 (stereo not given)	–	inactive
Cc1ccc(C(=O)c2ccc(CC(=O)O)n2C)cc1	-7.14%	–
NC(=O)C(c1ccccc1)(c1ccccc1)[C@@H]1CCN(CCc2ccc3c(c2)CCO3)C1	23.3%	–
O=C(CS)Nc1ccccc1	-22%	–
O=C(O)c1cc(O)c(O)c(O)c1	8.57%	–
COC(=O)Nc1nc2ccc(C(=O)C3CC3)cc2[nH]1	40.1%	–
COC(=O)C1=C(C)NC(C)=C(C(=O)OCC(C)=O)C1c1ccccc1[N+](=O)[O-] (stereo not given)	4.27%	–
CC(C)OC(=O)c1cc(C(=O)OC(C)C)cc([N+](=O)[O-])c1	2.55% [at 116 µM]	–
C#CC1(O)CC[C@H]2[C@@H]3CCC4=CCCC[C@@H]4[C@H]3CC[C@@]21C (stereo not given in full)	15.3%	–
CCCOC(=O)c1ccc(O)cc1	8.72% [at 116 µM]	–
[O-][n+]1ccccc1SSc1cccc[n+]1[O-]	-4.87% [at 23.8 µM]	–
CC(=O)SCC(CC(=O)c1ccc(C)cc1)C(=O)O (stereo not given)	8.03%	–
Clc1ccccc1-c1nc(-c2ccncc2)no1	0%	–
Cc1ccc(O)c(-n2nc3ccccc3n2)c1	0.695%	–
CN1CC(=O)N/C1=N/C(=O)Nc1cccc(Cl)c1	6.95%	–

SMILES	activity change, negative = inhibition	outcome
CN1CCN(c2cc3c(nn2)Oc2ccccc2N3C)CC1	7.42% [at 23.8 µM]	–
NCCO	12.5% [at 116 µM]	–
Cc1c(N)c(=O)n(-c2ccccc2)n1C	0.323%	–
Cc1c(C(=O)O)c(O)cc2c1C(=O)c1c(O)c([C@@H]3O[C@H](CO)[C@@H](O)[C@H](O)[C@H]3O)c(O)c(O)c1C2=O	-8.88%	–
CCOC(=O)c1ccccc1O	4.4%	–
O=C(CCN1CCN(CCO)CC1)N1c2ccccc2Sc2ccc(C(F)(F)F)cc21	4.13%	–
S=c1[nH]c2ccccc2s1	-9.27% [at 116 µM]	–
CCCSc1ccc2nc(NC(=O)OC)[nH]c2c1	4.63%	–
C#C[C@]1(O)CC[C@H]2[C@@H]3CCc4cc(O)ccc4[C@H]3CC[C@@]21C	8.22%	–
O=C(O)/C=C\C(=O)O	6.86%	–
O=C1CN(/N=C/c2ccc([N+](=O)[O-])o2)C(=O)N1	-3.17%	–
O=C(/C=C/c1ccccc1)NCCO	-22.7%	–
CO[C@@]1(NC(=O)Cc2cccs2)C(=O)N2C(C(=O)O)=C(COC(N)=O)CS[C@@H]21	7.79%	–
COc1cc2c3cc1Oc1cc(ccc1O)C[C@@H]1c4c(cc(OC)c(O)c4Oc4ccc(cc4)C[C@@H]3N(C)CC2)CC[N+]1(C)C	0.179%	–
CCOc1ccc2nc(S(N)(=O)=O)sc2c1	-10.7%	–
O=C(OCc1ccccc1)c1ccccc1	-0.251%	–
C=CCCCCCCCCC(=O)O	-0.467%	–
Oc1c(Br)cc(Br)c2cccnc12	13.4%	–
COC(=O)c1nc(Cl)c(Cl)nc1N	-10.9%	–
c1ccc(CCNc2nc(-c3ccccc3)cs2)cc1	-20.2%	–
